Results on 18 molecules are retold here after PubChem BioAssay (NCATS).

SMILES strings stand for the structures. Results filed as inconclusive are left out. The source made the active and inactive calls. Unless noted, the call rests on the fitted dose curve; in most records, active means well fitted curve in the direction sought with a large enough effect; inconclusive means small, poorly fitted or top-dose-only effect, or another doubt; inactive means no such curve, though single readings can be large; an effect the other way counts as inactive or inconclusive.

Test [1] addresses Luciferin 4-monooxygenase (Photinus pyralis) (UniProt P08659). The experiment in a line: Biochemical firefly luciferase enzyme assay for NPC (AID 624030).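 Further: purified P. pyralis luciferase at 10 nM with luciferin and ATP substrate; 0% = DMSO and -100% = full luciferase inhibition by PTC124 control; nearly all actives have a fitted effect of over 70% in size.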 A digest of the protocol:
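Direct inhibition of firefly luciferase enzyme (10 nM final, 50 mM Tris Acetate) assessed by luminescence within 5 minutes. Percent activity scaled between DMSO and PTC124 positive control, with concentration-effect curves classified by fit quality and response.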

A short description of test [2]: S16 Schwann cell viability assay (CellTiter-Glo assay) (AID 624031). Further: nearly all actives have a fitted effect of over 70% in size. Further: potency means the concentration at half of the fitted maximal effect. A digest of the protocol: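 Native S16 Schwann cells (rat), serum-containing medium, overnight attachment then 24 h drug exposure at 37 °C/5% CO2. CellTiter-Glo ATP signal; normalized to cell-free and vehicle wells.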
A general note: Cellular ATP, detected with luciferase, serves as a proxy for viable cell number.

Test [3] is described as follows: S16 Schwann cell PMP22 intronic element beta-lactamase assay (AID 624044; calls by dose curve;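 further: 0% = DMSO and -100% = potassium clavulanate positive control; nearly all actives have a fitted effect of over 15% in size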). Put shortly: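 Rat S16 Schwann cells with beta-Lac driven by a PMP22 intronic element, compound-treated 24 h at 37 °C. LiveBLAzer FRET B/G read: 460 nm normalized to potassium clavulanate vs DMSO; 535 nm FRET as viability; concentration-effect curves classified.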
Test [4] is described as follows: qHTS Assay for Identification of Small Molecule Agonists for NFkB Signaling Pathway. (AID 624478).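 Further: compounds tested together with TNF alpha at its EC50 of 10 pM; 0% is about no effect.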 Put shortly:
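Cells carrying an NFkB response element-driven beta-lactamase gene are co-treated with compound and 10 pM TNF alpha for 5 h, and reporter activity is then read as 460 and 530 nm fluorescence.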
For orientation: Quantitative high-throughput screening tests each substance at several concentrations.

Test [5] is described as follows: qHTS Assay for Identification of Small Molecule Antagonists for NFkB Signaling Pathway. (AID 624479; calls by dose curve;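 further: pathway stimulated with TNF alpha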; further: potency means the concentration at half of the fitted maximal effect).
Test [6] deals with Glutaminase kidney isoform, mitochondrial (Homo sapiens) (UniProt O94925). The experiment in a line: qHTS for Inhibitors of Glutaminase (GLS): LOPAC Validation (AID 624146).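 Further: glutamate product detected by oxidase and peroxidase coupled Amplex red fluorescence gain; on the % scale 0 is the no-effect control and ±100 the full control effect; nearly all actives have a fitted effect of over 60% in size.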 A digest of the protocol:
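Two-point fluorescence kinetic (t0, 30 min RT) for hKGA; glutamate detected via glutamate oxidase–HRP–Amplex Red. Substrate: 1 mM L-glutamine solution; buffer 45 mM KH2PO4, pH 8.2.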

Test [7] has as its target Glucagon-like peptide 1 receptor (Homo sapiens) (UniProt P43220). The experiment in a line: qHTS of GLP-1 Receptor Agonists: LOPAC Validation (AID 624148).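 Further: luminescence from a luciferase reporter switched on by cAMP; 0% is about no effect; higher luminescence signal means agonism.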 A digest of the protocol: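 Agonism scored as increased luciferase luminescence driven by cAMP in HEK293 clones carrying GLP-1R. Cells settled 12 hours, received compound for 4-6 hr at 37 deg C, 5% CO2, and were read after 12 min detection reagent at RT.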

Test [8] can be described thus: qHTS of Nrf2 Activators: LOPAC Validation (AID 624149). Further: 0% is about no effect. A digest of the protocol: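 ARE reporter activation measured in AREc32 firefly luciferase cells after 24 hr compound exposure; Steady-Glo luminescence.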
Test [9] can be described thus: qHTS for Inhibitors of the vitamin D receptor (VDR): Hit Validation using a Texas Red Assay (AID 602201). Further: potency means the concentration at half of the fitted maximal effect. To be noted: VDR coregulator binding, Texas Red fluorescence polarization; agonist-bound VDR ligand-binding domain. Put shortly:
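After a 2-hour room-temperature incubation, polarization of Texas-Red emission was read (Ex 595 nm/Em 615 nm). Final mix contained 7 nM Texas Red, 1.5 uM VDR-LBD and LG19078.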

A short description of test [10]: qHTS of Trypanosoma Brucei Inhibitors: LOPAC Validation (AID 624147). Further: 0% is about no effect. Put shortly:
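In this concentration-response screen, enzyme-free wells defined baseline while DMSO plates tracked drift. Each reaction combined TbPYK, substrate, compound and 130 uM ADP for 45 min at room temperature. Kinase-Glo Plus luminescence gave the signal.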

For test [11], the target named is Voltage-gated inwardly rectifying potassium channel KCNH2 (Homo sapiens) (UniProt Q12809). Description: qHTS Assay for Small Molecule Inhibitors of the Human hERG Channel Activity (AID 588834).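 Further: lower thallium flux fluorescence means stronger hERG block; nearly all actives have a fitted effect of over 50% in size.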 Further: potency means the concentration at half of the fitted maximal effect. A digest of the protocol:
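Concentration-response qHTS measuring drop in thallium-sensitive dye signal. U2OS cells carrying BacMam hERG; compound exposure ~10 min, then stimulation buffer and 2 min read at 1 sec intervals.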

Test [12] in a line: Cytotoxicity counterscreen for NFkB agonists and antagonists (AID 624476;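 further: cells exposed to compound for 48 hours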; further: potency means the concentration at half of the fitted maximal effect). (The purpose of a counterscreen is to sort out artefacts and off-target activity.)
Test [13] is described as follows: Cell Proliferation Assay against the TMD8 Cell Line (AID 651645).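 Further: cells exposed to compound for 48 h before reading.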 The conditions noted are these: TMD8 DLBCL cell line proliferation/viability; at 46.1 µM (top of the series) unless noted. Put shortly: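 Luminescent ATP read-out (CellTiter-Glo, 15 min RT) after 48 h compound exposure of log-growing TMD8 cells at 37C; percent activity scaled between DMSO as 100% and 9.2 uM bortezomib final as 0%.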

Test [14] in a line: Cell Proliferation Assay against the HBL1 Cell Line (AID 651646).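 Further: cells exposed to compound for 48 h before reading.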 To be noted: HBL1 DLBCL cells; at 46.1 µM (top of the series) unless noted. A digest of the protocol:
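Luminescent ATP read-out (CellTiter-Glo) after 48 h compound exposure of HBL1 cells at 37 °C; percent activity was scaled between DMSO as 100% and 9.2 uM bortezomib (final) as 0%.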

A short description of test [15]: Cell Proliferation Assay against the TMD8 Cell Line (Caspase readout at 8 hrs) (AID 651713). Put shortly:
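Percent activity derived from Caspase-Glo signal, DMSO set to 0% and bortezomib (9.2 uM final) to 100%. TMD8 cells were exposed to compound for 8 h in RPMI with 5% FBS.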

Test [16] can be described thus: qHTS assay for small molecule activators of the nuclear factor-kappa B (NF-kB) signaling pathway (AID 651749; active means well fitted activation curve with a large enough effect in the signal ratio; the % refers to the signal ratio; further: % of control where 0% means no effect). To be noted: NF-kB-bla ME-180 cells, beta-lactamase FRET ratio, 16 h; stronger effect = higher value. Put shortly:
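Stably transfected ME-180 line; NF-kB response element upstream of beta-lactamase. Treatment: compound or DMSO, 16 hr. Detection: fluorescent FRET substrate.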

Sequence of Luciferin 4-monooxygenase (Photinus pyralis) (P08659 whole entry, looked up): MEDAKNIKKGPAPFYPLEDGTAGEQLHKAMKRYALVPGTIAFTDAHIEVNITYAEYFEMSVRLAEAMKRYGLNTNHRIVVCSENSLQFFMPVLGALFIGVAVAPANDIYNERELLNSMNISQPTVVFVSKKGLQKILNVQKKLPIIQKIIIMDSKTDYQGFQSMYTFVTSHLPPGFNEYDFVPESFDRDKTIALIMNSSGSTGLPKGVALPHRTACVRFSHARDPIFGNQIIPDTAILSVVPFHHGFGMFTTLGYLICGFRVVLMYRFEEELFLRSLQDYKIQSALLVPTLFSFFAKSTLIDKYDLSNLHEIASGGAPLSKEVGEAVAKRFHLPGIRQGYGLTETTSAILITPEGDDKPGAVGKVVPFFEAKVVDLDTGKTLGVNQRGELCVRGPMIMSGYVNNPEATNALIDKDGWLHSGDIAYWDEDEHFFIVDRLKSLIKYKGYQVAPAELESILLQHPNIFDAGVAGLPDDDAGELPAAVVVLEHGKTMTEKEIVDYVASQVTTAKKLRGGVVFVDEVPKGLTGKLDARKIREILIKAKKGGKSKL
Sequence of Voltage-gated inwardly rectifying potassium channel KCNH2 (Homo sapiens) (Q12809 whole entry, looked up): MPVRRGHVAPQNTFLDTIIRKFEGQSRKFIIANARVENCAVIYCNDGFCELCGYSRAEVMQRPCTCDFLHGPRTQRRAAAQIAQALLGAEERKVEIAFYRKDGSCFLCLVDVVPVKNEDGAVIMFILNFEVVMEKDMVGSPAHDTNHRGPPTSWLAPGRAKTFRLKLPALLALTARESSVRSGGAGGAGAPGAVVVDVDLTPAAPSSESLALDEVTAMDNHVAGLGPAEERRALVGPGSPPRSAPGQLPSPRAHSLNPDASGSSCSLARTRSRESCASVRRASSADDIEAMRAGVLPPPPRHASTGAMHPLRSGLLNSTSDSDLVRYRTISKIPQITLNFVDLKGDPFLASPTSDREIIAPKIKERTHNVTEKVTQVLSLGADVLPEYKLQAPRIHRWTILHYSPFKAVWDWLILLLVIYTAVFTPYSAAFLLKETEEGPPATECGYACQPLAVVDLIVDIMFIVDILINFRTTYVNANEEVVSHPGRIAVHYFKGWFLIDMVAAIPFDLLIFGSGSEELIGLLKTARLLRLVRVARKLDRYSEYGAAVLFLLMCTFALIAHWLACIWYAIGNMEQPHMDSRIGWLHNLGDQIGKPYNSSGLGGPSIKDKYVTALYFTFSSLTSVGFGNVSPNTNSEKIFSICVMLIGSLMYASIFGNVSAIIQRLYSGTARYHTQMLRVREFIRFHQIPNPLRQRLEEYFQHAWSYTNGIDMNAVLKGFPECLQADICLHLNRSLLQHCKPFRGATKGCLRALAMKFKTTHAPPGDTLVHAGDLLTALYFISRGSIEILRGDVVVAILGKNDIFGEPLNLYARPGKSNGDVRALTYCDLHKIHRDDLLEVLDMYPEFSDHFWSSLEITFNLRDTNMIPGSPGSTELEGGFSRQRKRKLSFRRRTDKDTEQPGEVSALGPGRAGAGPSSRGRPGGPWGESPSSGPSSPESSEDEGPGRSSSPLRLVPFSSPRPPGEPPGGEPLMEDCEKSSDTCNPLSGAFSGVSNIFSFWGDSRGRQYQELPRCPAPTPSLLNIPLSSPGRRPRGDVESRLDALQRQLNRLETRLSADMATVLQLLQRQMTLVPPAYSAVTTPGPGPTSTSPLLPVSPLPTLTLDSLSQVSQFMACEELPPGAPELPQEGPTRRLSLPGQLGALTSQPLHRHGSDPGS
Sequence of Glutaminase kidney isoform, mitochondrial (Homo sapiens) (O94925 whole entry, looked up, canonical isoform): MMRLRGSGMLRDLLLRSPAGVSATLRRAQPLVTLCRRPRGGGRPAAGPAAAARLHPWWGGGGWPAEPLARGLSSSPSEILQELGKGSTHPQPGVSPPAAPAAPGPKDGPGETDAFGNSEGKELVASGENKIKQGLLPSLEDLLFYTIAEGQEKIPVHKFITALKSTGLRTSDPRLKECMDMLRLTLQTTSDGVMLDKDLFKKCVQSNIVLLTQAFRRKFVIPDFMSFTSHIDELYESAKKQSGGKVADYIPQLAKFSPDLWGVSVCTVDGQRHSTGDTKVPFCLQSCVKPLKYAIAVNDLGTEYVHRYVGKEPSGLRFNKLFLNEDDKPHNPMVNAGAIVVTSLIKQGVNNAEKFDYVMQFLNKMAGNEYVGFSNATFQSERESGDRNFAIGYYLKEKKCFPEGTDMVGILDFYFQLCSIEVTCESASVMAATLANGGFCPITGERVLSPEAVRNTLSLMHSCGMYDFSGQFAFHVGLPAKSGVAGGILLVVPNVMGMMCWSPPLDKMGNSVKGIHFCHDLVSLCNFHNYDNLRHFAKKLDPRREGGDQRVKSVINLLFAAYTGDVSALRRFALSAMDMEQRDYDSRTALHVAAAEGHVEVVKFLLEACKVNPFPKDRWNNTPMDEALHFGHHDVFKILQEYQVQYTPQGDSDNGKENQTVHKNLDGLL
Sequence of Glucagon-like peptide 1 receptor (Homo sapiens) (P43220 whole entry, looked up): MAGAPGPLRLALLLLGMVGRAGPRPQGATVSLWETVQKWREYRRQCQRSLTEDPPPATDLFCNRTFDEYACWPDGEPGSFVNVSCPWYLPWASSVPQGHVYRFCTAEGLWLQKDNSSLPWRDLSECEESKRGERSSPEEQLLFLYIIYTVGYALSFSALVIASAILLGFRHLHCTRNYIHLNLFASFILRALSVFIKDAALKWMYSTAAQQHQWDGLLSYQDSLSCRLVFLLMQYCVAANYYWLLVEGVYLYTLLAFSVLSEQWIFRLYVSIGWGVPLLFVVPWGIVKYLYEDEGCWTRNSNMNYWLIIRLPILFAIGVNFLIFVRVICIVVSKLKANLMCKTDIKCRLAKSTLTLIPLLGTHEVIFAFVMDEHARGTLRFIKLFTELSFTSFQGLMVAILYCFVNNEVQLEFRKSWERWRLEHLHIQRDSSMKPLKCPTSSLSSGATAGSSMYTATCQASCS

For the molecule `O=C1Nc2ccc(Cl)cc2C(C#CC2CC2)(C(F)(F)F)O1` (stereo unspecified), the Potency entry in [1], in [2] and in [3] was “inactive” in each case. The molecule was called inactive in test [4]. The Potency in test [5] was 30.6 µM (active).

In the case of `CC(=O)Oc1cc2c(s1)CCN(C(C(=O)C1CC1)c1ccccc1F)C2` (stereo unspecified), in test [1], the Potency result is “inactive”.

On to `C[N+](C)(C)CC(=O)O`, for which, in [6], the Potency entry was “inactive”. The molecule was called inactive in test [7] and in [8].

With `CC1(C)CCC2=C(O1)c1ccccc1C(=O)C2=O`, in test [9], the Potency is 14.1 µM (active). Besides, the molecule was classed as inactive in test [10], in test [7] and in test [8].

On to `COC(=O)[C@@H]1[C@H]2C[C@H]3c4[nH]c5ccccc5c4CCN3C[C@@H]2CC[C@@H]1O`, for which the Potency in test [11] is 11.2 µM (active). Besides, the Potency result in [6] is “inactive”. In addition, the result in test [10], in [7] and in test [8] was inactive.

Regarding `NC[C@@H]1O[C@@H](O[C@H]2[C@@H](O)[C@H](O[C@@H]3[C@@H](O)[C@@H](N)C[C@H](N)[C@H]3O[C@H]3O[C@H](CN)[C@@H](O)[C@@H](O)[C@H]3N)O[C@H]2CO)[C@H](N)[C@@H](O)[C@@H]1O`, the Potency result in [1] is “inactive”.

In the case of `O=C(O)CCC1CCC(c2cc(F)ccc2F)(S(=O)(=O)c2ccc(Cl)cc2)CC1` (stereo unspecified), the Potency entry in test [12], in [5] and in test [15] was “inactive” throughout. Moreover, the outcome in [4] was inactive. Further, the viability (% of control) in test [13] stood at 98.2%. Also, the viability, percent of control in test [14] worked out at 95.2%.

As to `Cc1nnc(C(C)C)n1C1C[C@H]2CC[C@@H](C1)N2CC[C@H](NC(=O)C1CCC(F)(F)CC1)c1ccccc1` (stereo partly specified), the Potency result in test [1] was “inactive”.

On to `NC(N)=Nc1nc(CSCC/C(N)=N/S(N)(=O)=O)cs1`, for which the Potency entry in test [1] and in [2] was “inactive” throughout. The outcome in [10], in test [7] and in test [8] was inactive.

`COc1cccc(-c2cc(=O)c3ccccc3o2)c1N`: the Potency entry in test [11] and in test [6] was “inactive” each time. The result in test [10], in test [7] and in test [8] was inactive.

For the molecule `CN(C)C1CCN(C(=O)c2ccc(NC(=O)Nc3nc(N4CCOCC4)nc(N4CCOCC4)n3)cc2)CC1`, the Potency in test [12] was 0.0743 µM (active). Moreover, the molecule was classed as inactive in test [4]. For the same molecule, the Potency result in test [5] is “inactive”. Further, the viability (% of control) in test [13] turned out to be 2.35%. Further, the viability, percent of control in test [14] is 26.9%.

Take `CC/C(=C(\c1ccccc1)c1ccc(OCCN(C)C)cc1)c1ccccc1`: the Potency entry in [1] and in test [6] was “inactive” throughout. Moreover, the Potency in test [2] was 32.2 µM (active). Moreover, the molecule was called inactive in [10], in test [7] and in [8].

Regarding `CN1C[C@H]2c3ccccc3Oc3ccc(Cl)cc3[C@@H]2C1`, the Potency entry in test [1] is “inactive”.

In the case of `Clc1ccc(COC(Cn2ccnc2)c2ccc(Cl)cc2Cl)cc1` (stereo unspecified), the Potency result in test [1], in [2] and in test [3] was “inactive” each time.

In the case of `COc1ccc(Cc2nccc3cc(OC)c(OC)cc23)cc1OC`, the Potency entry in [1], in test [2] and in test [6] was “inactive” throughout. The outcome in test [10] and in test [8] was inactive.

In the case of `O=C(O)c1cc(O)c2c(c1)C(=O)c1cccc(O)c1C2=O`, the Potency result in [11] was “inactive”. The activation in test [16] was 1% (inactive).

As to `CN1[C@@H]2CCC[C@@H]1CC(NC(=O)c1nn(C)c3ccccc13)C2` (stereo partly specified), the Potency result in test [1] is “inactive”.

Take `C[N+](C)(C)CCCCCC[N+](C)(C)C`: the Potency entry in test [11], in test [1], in test [2] and in [6] was “inactive” throughout. Also, the molecule was classed as inactive in test [10], in test [7] and in [8].
